Tested on: Madurella mycetomatis MM55
Test: percent growth relative to solvent control; higher = less inhibition, active = 20 or less
Conditions: 100 µM; 7 days

SMILES	percent growth
COc1ccc(-c2nn(C(C)C)c3ncnc(N)c23)cc1OC	22.9% (inactive)
COc1ccc(C2CC(c3cccs3)=NN2C(=O)c2ccco2)cc1OC (centres undefined)	100% (inactive)
O=C(Nc1ccnc(-c2cccnc2)n1)c1cc(C(F)(F)F)cc(C(F)(F)F)c1	169% (inactive)
Brc1c(-c2ccc3c(c2)OCO3)nc2ncccn12	85.6% (inactive)
Cc1ccc(C(=O)Nc2ccc(S(=O)(=O)O)c3cc(S(=O)(=O)O)cc(S(=O)(=O)O)c23)cc1NC(=O)c1cccc(NC(=O)Nc2cccc(C(=O)Nc3cc(C(=O)Nc4ccc(S(=O)(=O)O)c5cc(S(=O)(=O)O)cc(S(=O)(=O)O)c45)ccc3C)c2)c1	141% (inactive)
Cc1cc2ccccc2n1CC(=O)N1CC(C(=O)N2CCCCC2)Oc2ccccc21 (centres undefined)	82.1% (inactive)
CC(C)C(Oc1cccc2ccccc12)C(=O)O (centres undefined)	118% (inactive)
CS(=O)(=O)c1ccc(C(=O)N(CC2CCCO2)c2nc3ccccc3s2)cc1[N+](=O)[O-] (centres undefined)	110% (inactive)
CCOc1ccc(OCC(=O)Nc2cc(C)cc(C)c2)cc1	89.4% (inactive)
CC1(COc2ccc(N3CCC(Oc4ccc(OC(F)(F)F)cc4)CC3)cc2)Cn2cc([N+](=O)[O-])nc2O1 (centres undefined)	111% (inactive)
CC(C)(CN)c1nc(-c2ccc(Cl)c(O)c2)c(-c2ccnc(N)n2)[nH]1	88.2% (inactive)
O=C(Nc1nnc(S)s1)c1cc(Br)ccc1Cl	97% (inactive)
Cc1nc(-c2ccccn2)nc(NCCc2ccc(S(C)(=O)=O)cc2)c1Cl	118% (inactive)
O=C(C(Cc1c[nH]c2ccccc12)NS(=O)(=O)c1ccc(Cl)cc1)N1CCCCC1 (centres undefined)	43.6% (inactive)
Cc1noc(C)c1C(=O)N1CCCC(c2[nH]c3c(C)cccc3c2-c2ccncc2)C1 (centres undefined)	51.6% (inactive)
COc1ccc(N(CCc2cccc(C)n2)C(C)=O)cc1	101% (inactive)
Cc1ccc(-c2cc(C(=O)Nc3cccnc3)c3cc(Br)ccc3n2)cc1	90.5% (inactive)
CCOc1ccc(-c2nc(NC(=O)CS(=O)(=O)c3ccccc3)sc2C)cc1	51.4% (inactive)
Nc1ncnc2c1ncn2[C@@H]1O[C@H](COS(=O)(=O)NC(=O)c2ccccc2O)[C@@H](O)[C@H]1O	60.6% (inactive)
COc1ccc2nc(C)cc(OCC(=O)Nc3ccccc3OC)c2c1	72.5% (inactive)

SMILES	percent growth
Nc1ncc(Br)cc1-c1nc2cc(Cl)cnc2[nH]1	105% (inactive)
CCOC(=O)c1cc(-c2csc(Nc3c(C)cc(C)cc3C)n2)on1	92.2% (inactive)
CCC(Sc1nc2ccccc2o1)C(=O)Nc1nnc(C)s1 (centres undefined)	40.9% (inactive)
O=[N+]([O-])c1cn2c(n1)OC[C@@H](OCc1ccc(OC(F)(F)F)cc1)C2	97.3% (inactive)
COc1cccc(OCC(=O)c2ccc(Br)cc2)c1	81.3% (inactive)
FC(F)(F)c1ccc(N(c2cccnc2)C2CCN(c3ccc(C(F)(F)F)cn3)CC2)cc1	59.5% (inactive)
COc1cccc2c(C)nc(N=C(N)N)nc12	96.9% (inactive)
Nc1ncnc2c1c(-c1cnc3ccccc3c1)nn2CC1CCNCC1	93.3% (inactive)
Clc1ccc(CCNc2cc(-c3ccccc3)nc3ncnn23)cc1	108% (inactive)
CC(=O)N1CCc2cc3nc(C)cc(C)c3cc21	84.2% (inactive)
COc1ccc(C2=NCCN2)cc1-c1cn(-c2cccc(C3=NCCN3)c2)nn1	94% (inactive)
CS(=O)(=O)Cc1nc2ccccc2oc1=O	87.9% (inactive)
CC(C)(C)c1cc(C(=O)Nc2cccnc2)cc(C(=O)Nc2cccnc2)c1	153% (inactive)
O=C(NC1CCCCC1)N1CCN(Cc2ccc3c(c2)OCO3)CC1	74.6% (inactive)
Cc1ccc(NC(=O)c2nc[nH]c2C(=O)Nc2nc3ccccc3[nH]2)c(C)c1	147% (inactive)
CCc1nc2ccc(C(=O)NCc3ccc4c(c3)OCO4)cn2c1N(C)Cc1cccs1	44% (inactive)
C[C@]1(O)C[C@@H](c2nc(-c3ccc4ccc(-c5ccccc5)nc4c3)c3c(N)nccn32)C1	133% (inactive)
Cc1nn2c(=O)c3c([nH]c2c1-c1ccc(Cl)cc1)CCCC3	89.2% (inactive)
COc1cc(Br)cc2cc(C(=O)Nc3cccc(C(F)(F)F)c3)c(=O)oc12	125% (inactive)
